Assay results from PubChem BioAssay (NCATS).
“And” between values parts separate entries of the source, which are not always exact repeats. Equal entries are not always repeated. Results filed as inconclusive are left out. The source made the active and inactive calls. Unless noted, calls come from the whole dose curve.

Columns and labels:
[1] = molecular target: Bile acid receptor (Homo sapiens) (UniProt Q96RI1); experiment: qHTS assay for small molecule antagonists of farnesoid X receptor signaling (AID 588526); note: % is set by controls: 0 for no effect and ±100 for the full control effect
Procedure, shortened: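 Antagonist mode: titrated compounds tested against chenodeoxycholic acid stimulation (normalized to 50 uM CDCA and DMSO) in GeneBLAzer HEK293T cells for 16 h. Beta-lactamase read by CCF4 fluorescence; IC50 from Hill fits.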

[2] = molecular target: Glucocorticoid receptor (Homo sapiens) (UniProt P04150); experiment: qHTS assay for small molecule agonists of glucocorticoid receptor signaling (AID 588532; active = well fitted curve in the direction sought with a large enough effect in the signal ratio, with a control signal flat; the % refers to the signal ratio;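 note: 100% = dexamethasone at 0.1 µM and 0% = DMSO only wells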); details: HeLa MMTV-bla, beta-lactamase ratio, agonist, 18 h; stronger effect = higher value; percent of dexamethasone control, DMSO zero
Procedure, shortened: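 MMTV-bla HeLa beta-lactamase reporter cells in 1% charcoal/dextran FBS medium, compounds up to 92 uM for 18 h at 37 C, CCF4 readout; normalized to 0.1 uM dexamethasone (100%), EC50 and efficacy from Hill fits.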

[3] = molecular target: Glucocorticoid receptor (Homo sapiens) (UniProt P04150); experiment: qHTS assay for small molecule antagonists of glucocorticoid receptor signaling (AID 588533; active = well fitted inhibition curve with a large enough effect in the signal ratio, with a control signal flat, not every such curve was filed as active; the % refers to the signal ratio; note: % is set by controls: 0 for no effect and ±100 for the full control effect)
Procedure, shortened: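 Antagonist-mode qHTS: compound titrations added to GRE-bla HeLa cells, then dexamethasone 2 nM final; 18 h, 37 C. CCF4 FRET fluorescence normalized to dexamethasone and DMSO; IC50 from Hill fit.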

[4] = qHTS assay for small molecule antagonists of peroxisome proliferator-activated receptor delta signaling (AID 588535; active = well fitted inhibition curve with a large enough effect in the signal ratio, with a control signal flat, not every such curve was filed as active; the % refers to the signal ratio;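 for max response: cells co-treated with a PPAR-delta agonist as stimulator during compound exposure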); details: HEK293T PPARd-UAS-bla, beta-lactamase FRET ratio, 18 h; 460 nm channel
Procedure, shortened: (§1)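 Beta-lactamase reporter read-out (405 nm excitation, 460/530 nm emission) after CCF4 loading for 2 hrs at RT. HEK293T PPAR-delta-UAS-bla cells, 2% charcoal/dextran FBS, compounds for 18 hrs at 37 C. Hill fit gave IC50 and efficacy.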

[5] = molecular target: Peroxisome proliferator-activated receptor delta (Homo sapiens) (UniProt Q03181); experiment: as above
Procedure, shortened: as §1

[6] = molecular target: Peroxisome proliferator-activated receptor gamma (Homo sapiens) (UniProt P37231); experiment: qHTS assay for small molecule agonists of peroxisome proliferator-activated receptor gamma signaling (AID 588536; active = well fitted curve in the direction sought with a large enough effect in the signal ratio, with a control signal flat, not every such curve was filed as active; the % refers to the signal ratio;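 note: 0% = DMSO basal wells and 100% = rosiglitazone at 2 µM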)
Procedure, shortened: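 Cells were plated and held 6–6.5 h at 37 C, then compounds were added as a titration series. After a further 16 h, CCF4 dye was loaded for 2 h at room temperature and emission at 460/530 nm recorded.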

[7] = molecular target: Vitamin D3 receptor (Homo sapiens) (UniProt P11473); experiment: qHTS assay for small molecule antagonists of vitamin D receptor signaling (AID 588541);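 note: receptor activated by calcitriol during compound treatment; series mostly up to about 77 µM; % is set by controls: 0 for no effect and ±100 for the full control effect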
Procedure, shortened: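 VDR-UAS-bla HEK293T cells in 2% charcoal-stripped FBS were stimulated with 1-alpha,25-dihydroxyvitamin D3 (3 nM final) plus compound for 16 h at 37 C. The beta-lactamase CCF4 readout was normalized to 50 nM agonist and DMSO, and Hill fits gave IC50.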

[8] = molecular target: Vitamin D3 receptor (Homo sapiens) (UniProt P11473); experiment: qHTS assay for small molecule agonists of vitamin D receptor signaling (AID 588543);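 note: 0% = DMSO basal and 100% = reference agonist control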
Procedure, shortened: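 qHTS in agonist mode: compound titrations stimulate a VDR-driven β-lactamase reporter in HEK293T cells over 16 h at 37 °C. Response normalized to 50 nM 1α,25-dihydroxyvitamin D3 = 100%, DMSO = 0%; Hill fitting gives EC50 and maximal response.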

[9] = molecular target: Peroxisome proliferator-activated receptor gamma (Homo sapiens) (UniProt P37231); experiment: qHTS assay for small molecule antagonists of peroxisome proliferator-activated receptor gamma signaling (AID 588537; active = well fitted inhibition curve with a large enough effect in the signal ratio, with a control signal flat, not every such curve was filed as active; the % refers to the signal ratio;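 note: reporter cells co-stimulated with 50 nM rosiglitazone agonist during compound treatment; % of control where 0% means no effect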)
Procedure, shortened: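 Read-out: CCF4 fluorescence (ex 405, em 460/530 nm) after 2 h at RT. Cells were HEK293 carrying a UAS-bla reporter and treated 16 h at 37 C with compound plus rosiglitazone (50 nM final). Normalized to rosiglitazone and DMSO.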

[10] = molecular target: Androgen receptor (Homo sapiens) (UniProt P10275); experiment: qHTS assay for small molecule antagonists of androgen receptor signaling (AID 588516; active = well fitted curve in the direction sought with a large enough effect in the signal ratio, with a control signal flat, not every such curve was filed as active; the % refers to the signal ratio; note: % is set by controls: 0 for no effect and ±100 for the full control effect)
Procedure, shortened: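 Antagonist-mode qHTS: inhibition of R1881 (10 nM)-driven beta-lactamase expression in GripTite HEK 293 cells is measured after 16 h; values are Hill-derived IC50s normalized between R1881 and DMSO wells.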

Bile acid receptor (Homo sapiens), sequence (Q96RI1 whole entry, looked up): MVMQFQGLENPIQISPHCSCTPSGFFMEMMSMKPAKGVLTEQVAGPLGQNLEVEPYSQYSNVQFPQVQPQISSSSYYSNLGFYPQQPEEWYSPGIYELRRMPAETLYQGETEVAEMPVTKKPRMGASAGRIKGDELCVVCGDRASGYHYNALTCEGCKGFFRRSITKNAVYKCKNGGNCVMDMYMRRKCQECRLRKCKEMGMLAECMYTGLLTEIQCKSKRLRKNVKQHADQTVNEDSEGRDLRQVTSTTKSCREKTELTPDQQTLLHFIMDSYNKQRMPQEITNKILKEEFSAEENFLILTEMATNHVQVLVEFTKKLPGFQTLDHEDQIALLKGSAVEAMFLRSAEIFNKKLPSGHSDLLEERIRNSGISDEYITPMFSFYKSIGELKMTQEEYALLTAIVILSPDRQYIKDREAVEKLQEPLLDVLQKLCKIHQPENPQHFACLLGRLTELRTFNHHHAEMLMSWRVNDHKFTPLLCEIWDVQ
Androgen receptor (Homo sapiens), sequence (P10275 whole entry, looked up): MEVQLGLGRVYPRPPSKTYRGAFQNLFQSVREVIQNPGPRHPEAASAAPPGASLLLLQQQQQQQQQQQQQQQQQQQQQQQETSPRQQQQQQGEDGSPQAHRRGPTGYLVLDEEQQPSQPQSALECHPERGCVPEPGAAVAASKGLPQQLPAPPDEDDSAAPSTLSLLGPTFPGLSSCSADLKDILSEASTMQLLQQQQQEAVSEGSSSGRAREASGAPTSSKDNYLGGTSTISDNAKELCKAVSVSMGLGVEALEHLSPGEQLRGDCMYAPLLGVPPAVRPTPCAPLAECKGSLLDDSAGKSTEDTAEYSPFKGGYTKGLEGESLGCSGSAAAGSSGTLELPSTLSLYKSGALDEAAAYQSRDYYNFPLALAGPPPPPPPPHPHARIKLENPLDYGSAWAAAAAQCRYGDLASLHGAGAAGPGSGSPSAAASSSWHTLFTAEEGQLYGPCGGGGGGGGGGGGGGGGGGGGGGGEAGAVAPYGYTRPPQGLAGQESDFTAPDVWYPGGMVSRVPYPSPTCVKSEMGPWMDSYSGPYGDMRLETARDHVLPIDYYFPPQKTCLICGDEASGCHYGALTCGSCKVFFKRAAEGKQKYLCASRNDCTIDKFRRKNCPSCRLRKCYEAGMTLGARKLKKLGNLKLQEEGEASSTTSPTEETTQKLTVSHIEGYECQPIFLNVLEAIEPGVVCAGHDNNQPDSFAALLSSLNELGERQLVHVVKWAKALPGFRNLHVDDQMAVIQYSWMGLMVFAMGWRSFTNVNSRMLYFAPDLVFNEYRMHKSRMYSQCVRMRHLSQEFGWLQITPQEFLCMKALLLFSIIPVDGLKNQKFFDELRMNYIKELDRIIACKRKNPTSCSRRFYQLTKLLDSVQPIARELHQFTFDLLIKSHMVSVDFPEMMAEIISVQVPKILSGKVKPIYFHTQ
Glucocorticoid receptor (Homo sapiens), sequence (P04150 whole entry, looked up): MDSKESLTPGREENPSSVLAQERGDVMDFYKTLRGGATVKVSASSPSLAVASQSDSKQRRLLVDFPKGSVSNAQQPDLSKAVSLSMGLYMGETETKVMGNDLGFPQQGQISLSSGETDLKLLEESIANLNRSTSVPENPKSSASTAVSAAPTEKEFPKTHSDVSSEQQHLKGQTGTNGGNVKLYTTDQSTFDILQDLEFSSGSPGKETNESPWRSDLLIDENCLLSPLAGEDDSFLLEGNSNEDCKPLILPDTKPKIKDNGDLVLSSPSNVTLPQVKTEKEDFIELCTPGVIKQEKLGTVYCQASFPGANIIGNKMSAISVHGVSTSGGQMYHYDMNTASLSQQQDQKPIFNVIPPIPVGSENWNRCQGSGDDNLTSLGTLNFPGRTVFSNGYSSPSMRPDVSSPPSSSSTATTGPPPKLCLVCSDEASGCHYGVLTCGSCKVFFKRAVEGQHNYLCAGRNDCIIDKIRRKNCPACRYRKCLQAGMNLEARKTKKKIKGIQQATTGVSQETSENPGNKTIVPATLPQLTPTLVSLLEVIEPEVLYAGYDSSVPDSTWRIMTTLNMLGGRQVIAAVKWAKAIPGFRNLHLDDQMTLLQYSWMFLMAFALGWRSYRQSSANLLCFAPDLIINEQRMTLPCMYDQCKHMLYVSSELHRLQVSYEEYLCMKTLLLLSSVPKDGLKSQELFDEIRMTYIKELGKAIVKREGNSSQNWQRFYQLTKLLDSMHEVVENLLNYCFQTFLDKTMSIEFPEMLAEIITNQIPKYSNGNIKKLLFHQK
Peroxisome proliferator-activated receptor gamma (Homo sapiens), sequence (P37231 whole entry, looked up): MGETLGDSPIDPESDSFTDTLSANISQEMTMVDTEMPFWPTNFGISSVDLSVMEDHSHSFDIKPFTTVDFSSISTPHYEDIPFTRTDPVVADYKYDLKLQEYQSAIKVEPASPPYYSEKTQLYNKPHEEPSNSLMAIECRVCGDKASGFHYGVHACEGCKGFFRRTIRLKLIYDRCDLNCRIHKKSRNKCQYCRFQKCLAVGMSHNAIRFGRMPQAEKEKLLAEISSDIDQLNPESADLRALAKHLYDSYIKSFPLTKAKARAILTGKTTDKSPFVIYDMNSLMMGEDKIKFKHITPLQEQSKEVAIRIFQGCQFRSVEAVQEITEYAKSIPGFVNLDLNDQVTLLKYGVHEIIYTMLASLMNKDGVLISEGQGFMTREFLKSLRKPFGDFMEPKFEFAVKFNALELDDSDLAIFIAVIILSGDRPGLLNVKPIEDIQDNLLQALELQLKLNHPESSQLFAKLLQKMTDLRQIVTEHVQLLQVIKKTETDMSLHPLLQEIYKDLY
Peroxisome proliferator-activated receptor delta (Homo sapiens), sequence (Q03181 whole entry, looked up): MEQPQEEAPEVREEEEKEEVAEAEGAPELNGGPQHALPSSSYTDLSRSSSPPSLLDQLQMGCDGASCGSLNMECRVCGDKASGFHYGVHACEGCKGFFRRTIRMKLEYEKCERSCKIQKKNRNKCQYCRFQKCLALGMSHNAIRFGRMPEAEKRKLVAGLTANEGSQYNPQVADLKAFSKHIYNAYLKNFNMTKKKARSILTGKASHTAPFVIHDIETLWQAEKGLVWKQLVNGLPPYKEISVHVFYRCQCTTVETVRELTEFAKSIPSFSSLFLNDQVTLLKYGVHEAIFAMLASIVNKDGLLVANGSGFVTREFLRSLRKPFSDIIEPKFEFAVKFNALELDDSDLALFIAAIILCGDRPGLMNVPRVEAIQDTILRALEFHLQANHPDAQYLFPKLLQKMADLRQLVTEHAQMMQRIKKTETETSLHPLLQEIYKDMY
Vitamin D3 receptor (Homo sapiens), sequence (P11473 whole entry, looked up): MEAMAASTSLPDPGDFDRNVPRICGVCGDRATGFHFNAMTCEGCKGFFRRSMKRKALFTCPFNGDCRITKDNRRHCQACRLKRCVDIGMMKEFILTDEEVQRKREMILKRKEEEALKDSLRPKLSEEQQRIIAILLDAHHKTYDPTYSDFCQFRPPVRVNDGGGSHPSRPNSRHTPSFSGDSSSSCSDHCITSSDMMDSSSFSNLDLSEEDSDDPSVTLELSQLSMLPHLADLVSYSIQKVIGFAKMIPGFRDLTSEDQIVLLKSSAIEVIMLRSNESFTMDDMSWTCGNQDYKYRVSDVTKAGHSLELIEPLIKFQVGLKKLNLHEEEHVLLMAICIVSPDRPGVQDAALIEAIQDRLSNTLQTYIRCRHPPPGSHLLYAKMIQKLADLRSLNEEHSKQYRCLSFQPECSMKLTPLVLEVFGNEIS

SMILES | outcome [1] | activation [2] | outcome [3] | max response [4] | outcome [5] | outcome [6] | outcome [7] | outcome [8] | outcome [9] | outcome [10]
CCCCCCCC(=O)OCC(COC(=O)CCCCCCC)OC(=O)CCCCCCC | inactive | 2.19% (inactive) | inactive | 17.8% | inactive | inactive | inactive | inactive |  | 
COC(=O)c1ccc(O)cc1 |  | 15.6% (inactive) | inactive | 34.1% | inactive | inactive | inactive | inactive | inactive | 
Cc1cc(C)nc(NS(=O)(=O)c2ccc(N)cc2)n1 | inactive | 5.22% (inactive) and 0.742% (inactive) | inactive | 18.4% and -14.9% | inactive | inactive |  |  |  | 
O=C(c1ccccc1)C(O)c1ccccc1 (stereo not given) |  | 2.68% (inactive) and -5.31% (inactive) | inactive | -5.59% and -16% | inactive | inactive | inactive | inactive | inactive | 
O=C(OOC(=O)c1ccccc1)c1ccccc1 |  | 6.15% (inactive) | inactive |  |  | inactive |  |  | inactive | 
CCCCCCCCCCCCCCCCCCO |  | -8.91% (inactive) | inactive | 2.82% | inactive | inactive | inactive | inactive | inactive | 
Cc1cc(O)cc(C)c1Cl |  |  | inactive | 24.1% | inactive | inactive |  |  | inactive | 
CC(=O)Nc1ccccc1 | inactive | -0.909% (inactive) | inactive | 17.1% | inactive | inactive | inactive | inactive | inactive | 
Nc1ccc(S(=O)(=O)c2ccc(N)cc2)cc1 | inactive |  |  | -19.4% and 10.1% | inactive | inactive |  |  | inactive | 
O=C1c2cccc(O)c2C(=O)c2c(O)cccc21 |  |  |  |  |  |  |  | inactive | inactive | 
Cc1c(C(=O)NCCO)[n+](=O)c2ccccc2n1[O-] |  | 0.345% (inactive) | inactive | -20% | inactive | inactive | inactive |  |  | inactive
CC(=O)NS(=O)(=O)c1ccc(N)cc1 |  | -1.25% (inactive) | inactive | 26.9% | inactive |  | inactive | inactive |  | 
Cc1c(N(C)C)c(=O)n(-c2ccccc2)n1C | inactive | 1.22% (inactive) and -3.75% (inactive) | inactive | 15.6% | inactive |  | inactive | inactive |  | 
CC[N+](CC)(CC(=O)Nc1c(C)cccc1C)Cc1ccccc1 |  |  |  |  |  | inactive | inactive | inactive | inactive | 
CC(=O)OCC(COC(C)=O)OC(C)=O |  | -5.82% (inactive) | inactive | -24.1% and 22.8% | inactive | inactive | inactive | inactive | inactive | 
CC1CC(OC(=O)c2ccccc2O)CC(C)(C)C1 (stereo not given) |  | 2.49% (inactive) | inactive | 23.9% | inactive | inactive |  |  |  | 

SMILES | outcome [1] | activation [2] | outcome [3] | max response [4] | outcome [5] | outcome [6] | outcome [7] | outcome [8] | outcome [9] | outcome [10]
CCCCCC(N)=O |  |  |  | -31.8% | inactive | inactive | inactive | inactive | inactive | 
OC[C@@H](O)[C@@H](O)[C@H](O)[C@H](O)CO |  |  |  |  |  | inactive | inactive | inactive | inactive | 
Cc1cc(=O)[nH]c(=S)[nH]1 | inactive | -0.999% (inactive) | inactive |  |  | inactive | inactive | inactive | inactive | 
C=CCNC(N)=S |  |  |  | 13.5% | inactive | inactive | inactive | inactive |  | 
CC(=O)Nc1ccc(C(=O)O)cc1 |  | -0.936% (inactive) | inactive |  |  | inactive |  |  | inactive | 
COc1ccc(O)cc1 |  | -2.84% (inactive) | inactive | 3.48% | inactive |  | inactive | inactive |  | inactive
O=C1C(c2[nH]c3ccccc3c2O)=Nc2ccccc21 | inactive | 5.37% (inactive) | inactive | 32.9% | inactive |  |  |  |  | 
CCCCOC(=O)c1ccc(N)cc1 |  | -4.26% (inactive) |  |  |  | inactive | inactive | inactive |  | 
CCCC(O)C(CC)CO (stereo not given) |  |  |  | 2.27% | inactive | inactive |  |  |  | 
FC(F)(F)C(Cl)Br (stereo not given) |  | -1.46% (inactive) | inactive | -35.1% | inactive | inactive |  |  | inactive | 
O=C(O)CCCCC1CCSS1 (stereo not given) |  | -0.0197% (inactive) and 20% (inactive) | inactive | 4.26% | inactive | inactive | inactive | inactive | inactive | 
CC(=O)Nc1cccc(O)c1 |  |  |  |  |  | inactive |  |  |  | 
Cc1cccc(Nc2ccccc2C(=O)O)c1C |  |  | inactive |  |  |  |  |  |  | 
Cc1ccc(C(C)C)c(O)c1 |  | -10.5% (inactive) | inactive | -0.969% | inactive | inactive | inactive | inactive |  | 
CCN(CC)C(=O)c1cccc(C)c1 | inactive | -2.58% (inactive) and -6.82% (inactive) | inactive | -21.8% | inactive | inactive | inactive | inactive | inactive | 
CC(C)=CCC/C(C)=C/CO | inactive |  | inactive | -8.02% | inactive | inactive | inactive |  | inactive | inactive
